Assay outcomes from PubChem BioAssay.
An excerpt weighted towards active compounds, which were near 10% of everything screened.
GLS inhibitor: inhibitors of human glutaminase (GLS); GLS enzymatic activity, qHTS titration; 410,000 compounds, 0.21% hits; Potency, µM (doses to about 45.5 µM), for the others: top-dose activity change, negative = inhibition, actives largely listed as inhibitors; AID 624170; also: % is scaled to controls: 0 for no effect and ±100 for the full control effect
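Read-out is an Amplex red fluorescence increase coupled through glutamate oxidase and HRP, measured before and after 30 min room-temperature incubation. hKGA is in 45 mM KH2PO4 (pH 8.2) with 0.02% Tween-20; glutamine added as 1mM solution.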
G9a block: inhibitors of human histone lysine methyltransferase G9a | Q96KQ7 | G9a H3K9 monomethylation, AlphaScreen, 2 h | Potency, µM (doses to about 102 µM), for the others: top-dose activity, negative = inhibition, hits mostly inhibitors | 350,000 compounds, 8.8% hits | AID 504332; also: % is scaled to controls: 0 for no effect and ±100 for the full control effect; nearly all actives have a fitted effect of over 75% in size
Target sequence (Q96KQ7 913-1193 limits assumed): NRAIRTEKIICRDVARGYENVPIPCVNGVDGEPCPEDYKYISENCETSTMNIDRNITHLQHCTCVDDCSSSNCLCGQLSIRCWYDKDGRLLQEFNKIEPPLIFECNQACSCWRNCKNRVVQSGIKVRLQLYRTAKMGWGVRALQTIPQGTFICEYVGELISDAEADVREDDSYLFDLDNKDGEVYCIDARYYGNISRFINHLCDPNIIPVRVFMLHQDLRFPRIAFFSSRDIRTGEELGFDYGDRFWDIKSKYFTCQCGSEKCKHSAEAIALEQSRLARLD
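Step 1: enzyme (final 20 nM) with compound, 15 min RT. Step 2: substrate peptide 500 nM and SAM 20 uM, 2 h RT. Step 3: anti-H3K9me1 antibody and AlphaScreen beads, 10 min, then plate read.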
JMJD2A Tudor inh: blocks the human JMJD2A Tudor domain; O75164; Potency, µM (top dose mostly 114 µM), without a hit: at the top dose activity change, negative = inhibition, usual class: inhibitors; AID 504339; AlphaScreen JMJD2A-Tudor / H3K4me3 peptide binding; 390,000 compounds, 4.4% hits; also: % is scaled to controls: 0 for no effect and ±100 for the full control effect; nearly all actives have a fitted effect of over 50% in size
L3MBTL1 block: blocks human L3MBTL1 | Q9Y468 | AlphaScreen L3MBTL1–H3K9me1 peptide binding | Potency, µM (highest dose often 57.1 µM), without a hit: top-dose activity, negative = inhibition, most hits filed as inhibitors | 230,000 compounds, 0.66% hits | AID 485360; also: % is scaled to controls: 0 for no effect and ±100 for the full control effect; nearly all actives have a fitted effect of over 60% in size
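First, the protein-peptide complex forms for 30 min at room temperature (L3MBTL1 50 nM, biotinylated H3K9me1 peptide 75 nM). Next, compounds are pin-transferred and incubated 30 min. Finally, AlphaScreen beads are added and read after 30 min.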
BAZ2B block: BAZ2B (human) inhibition | Q9UIF8 | AlphaScreen BAZ2B-H3K14Ac peptide displacement | Potency, µM (titrated, usually from 114 µM), inactives show at the highest dose activity change, negative = inhibition, actives largely listed as inhibitors | 360,000 compounds, 4.4% hits | AID 504333; also: % is scaled to controls: 0 for no effect and ±100 for the full control effect; nearly all actives have a fitted effect of over 60% in size
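AlphaScreen luminescence quantifies BAZ2B engagement of H3K14Ac peptide; the protein and biotinylated peptide are both at 50 nM final, buffer PBS pH 7.4 with 0.01% Tween-20, all steps at room temperature.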
HP1b binding inh: HP1-beta chromodomain-methylated histone interaction inhibition; P83916; AlphaScreen HP1-beta / biotin-H3K9me3 peptide binding; Potency, µM (doses to about 114 µM), inactives show top-dose activity change, negative = inhibition, usual class: inhibitors; 390,000 compounds, 0.56% hits; also: nearly all actives have a fitted effect of over 70% in size
Target sequence (P83916 whole entry, looked up): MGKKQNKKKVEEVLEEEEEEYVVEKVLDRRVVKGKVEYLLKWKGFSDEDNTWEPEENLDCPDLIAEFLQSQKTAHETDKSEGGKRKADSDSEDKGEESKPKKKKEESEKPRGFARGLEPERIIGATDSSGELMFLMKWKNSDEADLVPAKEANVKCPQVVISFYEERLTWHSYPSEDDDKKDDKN
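HP1-beta protein (50 nM final) preincubated 30 min at room temperature with biotinylated H3(1-18)K9me3 peptide (50 nM) in PBS pH 7.4, 0.01% Tween-20, then compound added for 30 min. AlphaScreen streptavidin donor/nickel chelate acceptor beads (10 ug/mL final), 30 min dark, luminescence read.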
* marks the source's active call; other numbers are inactive results; ? = inconclusive; . = no result given; ! = repeats disagree; [ ] = dose if it differs, or a comment. Calls follow the shape of the dose curve; as a rule, active = well fitted curve in the direction sought with a large enough effect; inconclusive = small, poorly fitted or top-dose-only effect, or another doubt; inactive = no such curve, though single readings can be large; an effect the other way counts as inactive or inconclusive. Potency is read from the fitted curve at half-maximal effect.

SMILES	GLS inhibitor	G9a block	JMJD2A Tudor inh	L3MBTL1 block	BAZ2B block	HP1b binding inh
CCOC(=O)CCCc1cc[c]([Sb](=[O])([OH])[OH])cc1	.	.	0.708µM*	.	.	1.26µM*
Oc1c(Br)c(Br)c(Br)c(Br)c1Br	17.4%	5.0%[0.501 µM]	?	-12.3%	56.2µM*	-22.6%
CCC(C)N1C(=O)NC(=O)C2(Cc3cc(C)ccc3N(C)C2)C1=O (stereo not drawn)	-1.3%	?	-12.6%[57.1 µM]	-3.8%	.	50.0%
COc1cc(C2c3cc4c(cc3C(O)[C@H]3COC(=O)C23)OCO4)cc(OC)c1OC (stereo partly drawn)	.	-2.4%[2.33 µM]	.	.	.	.
CC(O)CN1CCN(CC(=O)[O-])CCN(CC(=O)[O-])CCN(CC(=O)[O-])CC1.[Gd+3] (stereo not drawn)	-0.1%	.	.	.	.	.
CN(C)c1ccc(/C=C/[N+](=O)[O-])cc1	-13.3%	70.8µM*	-4.1%	-4.0%	-6.3%	2.5%[57 µM]
CCOCCSc1nc2c(c(-c3cccs3)c1C#N)CC/C2=C/c1cccs1	-1.1%	28.2µM*	36.1%	13.8%	11.3%	129.7%
CN(C)C1C(=O)C(C(N)=O)=C(O)C2(O)C(=O)C3=C(O)c4c(O)cccc4C(C)(O)C3C(O)C12 (stereo not drawn)	9.9%	.	-12.2%	.	2µM*	16.5%
C=C(C)[C@H]1Cc2c(ccc3c2O[C@@H]2COc4cc(OC)c(OC)cc4[C@@H]2C3=O)O1	-13.0%	10.3%[12.7 µM]	.	.	.	.
Cn1c(=O)n(C)c2cc(N3CCCC3)c(NC(=O)Nc3ccccc3)cc21	5.9%	-33.6%[59 µM]	-22.3%	.	50.1µM*	5.6%
C[N+]1([O-])CCC[C@@H]1c1cccnc1 (stereo partly drawn)	.	32.4%[59 µM]	.	.	.	.
COc1ccc(OC)c(N2C(=O)CC(=O)NC2=O)c1	2.1%	?	-11.7%	.	-20.9%	34.8%
Cc1ccc2cc(C=C(C#N)C#N)c(Cl)nc2c1	68.3%	?	-34.0%	-2.4%	-28.4%	-8.0%
O=C1NC(=S)N(c2ccc(F)cc2)C(=O)/C1=C/c1ccco1	.	?	.	-93.6%	1.78µM*	.
CCCCC/C=C\C/C=C\C/C=C\C/C=C\CCCC(=O)NCCO	.	33.5%[59 µM]	.	.	.	.
CCN1CCN(CC(c2ccccc2)c2ccccc2)CC1	4.7%	?	0.794µM*	-5.8%	10µM*	?
CN(C)c1ccc(CCN2CCOCC2)cc1	35.0%	-8.8%[2.33 µM]	?	-3.1%	-0.3%	14.0%
CC(c1nc2ccccc2c(=O)[nH]1)N(C)CCOc1ccc(Cl)cc1 (stereo not drawn)	1.1%	33.8%	-14.6%	-6.3%	-13.6%	43.3%
Nc1nonc1-n1nnc(C(=O)N/N=C/c2ccc3c(c2)OCO3)c1CSc1ccccc1	3.8%	41.0%	1.4%	.	-6.2%[57.1 µM]	52.1%
CNc1cc(Cl)c2nonc2c1[N+](=O)[O-]	0.1%	25.1µM*	-23.4%	0.1%	-31.3%	-14.3%
O=C(Nc1cccc(F)c1)N1CCCC2(CCN(C(=O)Oc3ccccc3)CC2)C1	.	2.9%[12.7 µM]	.	.	.	.
O=[N+]([O-])c1cc(O)c(O)c([N+](=O)[O-])c1	29.2%	7.94µM*!	-20.9%	-7.4%	?	19.8%
COC12c3ccccc3-c3ccccc3C1C(C(=O)O)C2C(=O)O (stereo not drawn)	17.8µM*	.	.	.	.	.
O=C(c1ccc2c(c1)N(Cc1ccccc1)CCS2)N1CCC2(CC1)OCCO2	14.8%	?	?	.	?	8.5%
OCC1CCCN2CCCCC12 (stereo not drawn)	.	28.1%[59 µM]	.	.	.	.
SMILES	GLS inhibitor	G9a block	JMJD2A Tudor inh	L3MBTL1 block	BAZ2B block	HP1b binding inh
O=C1NC(=O)C(=Cc2ccc3c(c2)OCO3)C(=O)N1	.	50.1µM*	.	1.8%	-14.1%	.
CCCc1cnc2c(c1SCC(=O)Nc1ccc([N+](=O)[O-])cc1)c(=O)n(C)c(=O)n2C	-14.9%	12.6µM*	-24.4%	.	-15.7%	-4.6%
CCN1CCN(c2ccc([N+](=O)[O-])cc2C=C2C(=O)NC(=O)NC2=O)CC1	2.2%	?	-10.6%	3.3%	0.9%	?
CCc1ccc(N2C(=O)NC(=O)/C(=C/c3ccsc3)C2=O)cc1	.	39.8µM*	.	.	2.2%	.
O=C1NC(=O)C(=Cc2cn(CCOc3ccc4c(c3)OCO4)c3ccccc23)C(=O)N1	-3.8%	?	-24.4%	.	-7.9%	38.3%
O=C1CCN(Cc2ccc(Cl)cc2)N1	36.2%	18.9%	-3.0%	.	-6.8%	24.4%
CCCCCCCCCCCCCC(=O)O[C@@H]1[C@@H](C)[C@@]2(O)[C@H](C=C(CO)C[C@]3(O)C(=O)C(C)=C[C@@H]23)[C@@H]2C(C)(C)C12OC(C)=O (stereo partly drawn)	.	9.2%[59 µM]	.	.	.	.
CCCCCCC(C)(C)c1cc(OC)c2c(c1)OC(C)(C)[C@@H]1CC=C(C)C[C@@H]21	.	14.6%[59 µM]	.	.	.	.
COc1ccc(NC(=O)N2CC[C@@]3(CCCN(C(=O)Oc4ccccc4)C3)C2)cc1	.	5.1%[12.7 µM]	.	.	.	.
COc1ccc(NC2Oc3cc4c(cc3C(c3cc(OC)c(OC)c(OC)c3)C2C)OCO4)cc1 (stereo not drawn)	7.3%	.	56.2µM*	.	.	?
N=C(N)c1ccc(CS(=O)(=O)F)cc1	.	-85.1%[59 µM]	.	.	.	.
O=C(O)C1C2c3ccccc3C(=O)C1(C(=O)O)c1ccccc12 (stereo not drawn)	-4.3%	.	-1.4%	.	.	42.2%
Cc1cc(/C=C2\C(=O)NC(=O)N(Cc3ccco3)C2=O)c(C)n1-c1ccc(O)cc1	?	?	?	39.8µM*	?	?
CC(CNC(=O)c1ccc(CSc2nc3ccncc3n2Cc2ccc(F)cc2)cc1)c1ccccc1 (stereo not drawn)	3.4%	?	-23.3%	.	-8.5%	30.8%
c1csc(CN2CCC3(CCNCC3)CC2)n1	.	4.4%[12.7 µM]	.	.	.	.
O=C1c2ccccc2C(=O)N1SC1CCCCC1	?	2µM*	?	3.2%	2.1%	-7.8%
Oc1c(Br)cc(Br)cc1Br	20.4%	8.4%[0.501 µM]	-24.1%	-7.8%	-10.3%	2.6%
N#CC(C#N)=Cc1ccc([N+](=O)[O-])c(O)c1	.	8.91µM*	.	.	.	.
CC1CCCCC1n1c(-c2cccnc2)n[nH]c1=S (stereo not drawn)	-1.1%	14.1µM*	7.08µM*	7.5%	-5.6%	53.8%
Cc1cc(O)c2c(c1)C(=O)c1cc(O)cc(O)c1C2=O	-2.4%	1.68µM*	44.7µM*	.	.	?
CC[C@]12C=CCN3CCC4(c5cc(Br)c(OC)cc5N(C)C4[C@@](O)(C(=O)OC)[C@@H]1OC(C)=O)C32 (stereo partly drawn)	4.7%	35.5µM*	-25.5%	14.3%	-13.9%	14.0%
